# Activity calls are given as the source filed them.
# Assays:
# [1] = A549 cell viability effects, profiling panel, calcein-AM fluorescence, 48 h, basal (AID 1162); conditions: higher = more signal
# [2] = adipocyte viability effects, profiling panel, cell-based, 3T3-L1 adipocytes, calcein-AM fluorescence, 48 h, basal (AID 1163); conditions: 3T3-L1 adipocytes viability, higher = more signal
# [3] = HepG2 cell viability effects, profiling panel, calcein-AM fluorescence, 48 h, basal (AID 1164); conditions: higher = more signal
# [4] = MM1S cell viability effects, profiling panel, calcein-AM fluorescence, 48 h, basal (AID 1165); conditions: higher = more signal;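 note: viability of MM1S multiple myeloma cells under basal unstimulated conditions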
# [5] = basal RPMI8226 viability, no added stimulus, profiling panel, cell-based, calcein-AM fluorescence, 48 h, PK04 Diversity Set (AID 1166); conditions: RPMI8226 myeloma viability, higher = more signal;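 note: cells grown under basal conditions without added stimulus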
# [6] = basal HepG2 mitochondrial membrane potential changes, profiling panel, cell-based, JC-1 fluorescence, 24 h, 100 nL compound (AID 1167); conditions: higher = more signal
# [7] = basal 3T3-L1 adipocyte mitochondrial potential changes, profiling panel, cell-based, JC-1 fluorescence, 3T3-L1 adipocytes, 24 h, 100 nL compound (AID 1168); conditions: JC-1 mitochondrial fluorescence, higher = more signal, called active from +8 up or from −8 down
# [8] = basal RPMI8226 mitochondrial membrane potential changes, profiling panel, cell-based, JC-1 fluorescence, 24 h, 100 nL compound (AID 1169); conditions: RPMI8226 myeloma, JC-1 mitochondrial potential fluorescence, higher = more signal
# [9] = basal MM1S mitochondrial membrane potential changes, profiling panel, cell-based, JC-1 fluorescence, 24 h, 100 nL compound (AID 1170); conditions: higher = more signal
# [10] = A549 lung cancer cell viability effects, profiling panel, resazurin fluorescence, 24 h, PK04 Diversity Set (AID 1171); conditions: higher = more signal, called active from +8 up or from −8 down
# Note: test concentration not given here.
Compound,z-score [1],z-score [2],z-score [3],z-score [4],z-score [5],z-score [6],z-score [7],z-score [8],z-score [9],z-score [10]
CCCCCN1CC=CC23O[C@@H]4C=CCOC(=O)[C@@H]4[C@H]2C(=O)N(CCO)[C@@H]3C1=O (stereo not given in full),-0.479,-0.609,0.0249,0.687,-0.285,-0.607,0.561 (inactive),0.174,-0.15,-0.0273 (inactive)
COCCOC(=O)N1C(=O)[C@@]2(c3ccccc31)[C@H](c1ccccc1OCCO)N1[C@H](c3ccccc3)[C@H](c3ccccc3)OC(=O)[C@H]1[C@@H]2C(=O)N1CCCCCCC1,-0.785,1,0.104,-2.51,-1.75,0.179,-0.256 (inactive),-0.641,-1.07,-0.585 (inactive)
CC(=O)N1CC(C(O)C2C=CC3C(=O)NC(=O)C3N2Nc2ccc(Cl)cc2Cl)c2ccccc21 (stereo not given),1.08,-0.753,0.46,-0.452,0.0876,-1.29,-0.229 (inactive),-0.212,0.644,-0.554 (inactive)
CC(C)(C)OC(=O)CC[C@]12N=C(c3ccc(OCCCO)cc3)O[C@H]1c1ccccc1N(Cc1ccccc1)C2=O,0.413,0.709,0.909,-2.74,-4.27,0.0521,1.16 (inactive),-1.2,-0.0831,1.66 (inactive)
C=CCC(OC(C)=O)[C@@H]1[C@@H](N(Cc2cc3ccccc3o2)C(=O)c2ccc(-c3ccccc3)cc2)c2cc(OCCCO)ccc2N1C(=O)Cc1ccc(OC)cc1 (stereo not given in full),0.315,0.443,1.04,0.0213,-0.226,1.23,-0.76 (inactive),0.738,0.239,0.0443 (inactive)
NC(=O)N1C(=O)C2C(C1=O)C1C=C(CCCO)C2C(C2CC2)N1Cc1cccc(OC(F)(F)F)c1 (stereo not given),-0.307,0.0635,0.801,-2.82,0.0097,-0.348,0.418 (inactive),0.191,0.645,-0.334 (inactive)
COC(=O)[C@@]1(Cc2ccc(F)cc2)[C@H]2c3cc(C(=O)N4CCCC4)n(CC4CC4)c3C[C@H]2CN1C(=O)c1ccccc1,-0.393,0.498,-0.713,-0.691,-2.11,1.62,-1.07 (inactive),-0.232,-0.51,-0.665 (inactive)
C=C(/C(=C/C[C@@H](OC(C)=O)c1ccc(OCCO)cc1)c1cc(C(=O)OC)ccc1OC)C(C)C,0.679,-0.345,0.747,-1.83,-0.385,0.149,-0.852 (inactive),-0.799,-0.8,0.627 (inactive)
CC(C)C[C@@H]1NC(=O)[C@@H]2C[C@H](C(=O)NCCCCCC[N+](C)(C)C)[C@H](c3cccc(OCCO)c3)N2C1=O,-0.895,0.137,-1.16,-0.131,-0.585,-1.48,0.229 (inactive),0.108,0.0386,-0.483 (inactive)
COC(=O)[C@@]1(Cc2ccc(OC)cc2)[C@H]2c3cc(C(=O)N4CCCC4)n(Cc4ccc(S(C)(=O)=O)cc4)c3C[C@H]2CN1C(=O)c1ccccc1,-0.112,0.842,0.47,0.137,-0.403,2.63,-0.606 (inactive),-0.7,-1.15,0.105 (inactive)
CC=CC(O)C1C=CC2C(=O)NC(=O)C2N1Nc1ccccn1 (stereo not given),0.0403,-1.24,-0.154,-0.228,-0.496,0.0853,-0.288 (inactive),0.137,-0.121,-1.14 (inactive)
C=C(/C(=C/C[C@H](OC(=O)c1ccncc1)c1cccc(OCCO)c1)c1cnc2ccccc2c1)C(C)C,-1.69,-1.31,-3.17,-3.07,-2.93,-0.437,-0.649 (inactive),-0.0462,-0.888,-1.68 (inactive)
CC(C)CNC(=O)[C@@]1(C)c2ccccc2C(=O)N(Cc2cc(C(F)(F)F)cc(C(F)(F)F)c2)[C@H]1c1ccc(CO)cc1,0.18,-0.698,1.2,-0.236,0.208,2.16,0.103 (inactive),0.465,-0.939,-0.428 (inactive)
CCCCC(=C=CC[C@H](O)c1ccc(OCCO)cc1)C[C@H](O)COCc1ccccc1,0.218,0.516,0.528,-3.3,-0.565,-0.399,-0.379 (inactive),-0.0821,-0.244,0.449 (inactive)
O=C1C[C@@](C(=O)NCc2ccccc2)(c2ccc([N+](=O)[O-])cc2)[C@@H](c2ccc(CO)cc2I)N1CC12CC3CC(CC(C3)C1)C2,-1.84,0.684,-2.67,-2.99,-4.33,0.878,-0.473 (inactive),-1.03,-0.91,-1.63 (inactive)
[N-]=[N+]=Nc1ccccc1C[C@]1(C(=O)NCc2ccccc2)COC(c2ccc(OCCCO)cc2)=N1,-0.827,-0.143,-1.65,-3.58,-4.42,0.789,0.443 (inactive),-1.17,-2.33,-1.41 (inactive)

Compound,z-score [1],z-score [2],z-score [3],z-score [4],z-score [5],z-score [6],z-score [7],z-score [8],z-score [9],z-score [10]
COCCCNC(=O)[C@@]1(Sc2ccc(C)cc2)CC(=O)N(Cc2ccccc2Cl)[C@@H]1c1ccc(CO)cc1I,0.217,0.0816,-0.115,-1.88,-2.32,-0.51,-0.695 (inactive),-0.175,-1.76,-0.268 (inactive)
O=C1C2C=CC(C(O)c3ccc(I)cc3)N(Nc3ccccc3)C2C(=O)N1c1ccccc1 (stereo not given),0.0685,-0.748,0.1,0.196,-0.311,-2.3,-1.3 (inactive),-0.865,-0.603,-0.393 (inactive)
C=CCC(OC(C)=O)[C@@H]1[C@@H](N(Cc2cccc3ccccc23)C(=O)c2ccc(-c3ccccc3)cc2)c2cc(OCCCO)ccc2N1C(=O)c1ccc(-c2ccccc2)cc1 (stereo not given in full),0.512,0.842,0.515,-0.484,0.294,0.78,-1.97 (inactive),0.603,0.0821,0.654 (inactive)
COCCOC(=O)N1C(=O)[C@@]2(c3cc(C#CC4(O)CCCCCC4)ccc31)[C@H](c1ccc(OCCO)cc1)N1[C@H](c3ccccc3)[C@H](c3ccccc3)OC(=O)[C@H]1[C@@H]2C(=O)Nc1nc2ccccc2s1,0.0809,0.676,0.499,-2.09,-2.15,-3.31,1.1 (inactive),-1.07,-1.46,0.813 (inactive)
Cc1ccc(N2C(=O)c3ccccc3[C@](C)(C(=O)NCc3ccccc3)[C@@H]2c2ccc(CO)cc2)nc1,0.868,0.483,0.197,-0.169,-1.46,0.191,-0.834 (inactive),-0.494,1.46,-0.0526 (inactive)
CCCCCN1CC=CC23O[C@@H]4/C=C\CCC(C)OC(=O)C4[C@H]2C(=O)N(CCCCCCO)[C@@H]3C1=O (stereo not given in full),0.29,0.644,0.822,1.6,0.656,0.589,0.785 (inactive),-0.141,-0.459,0.944 (inactive)
COC(=O)[C@@]1(Cc2ccccc2CN=[N+]=[N-])N=C(c2ccc(OCCCO)cc2)O[C@H]1c1ccccc1,-2.84,0.658,-4.68,-3.57,-4.03,-2.06,0.315 (inactive),-1.01,-2.53,-2.6 (inactive)
C=C[C@@H](C)[C@H](O)c1ccc(OCCO)cc1,0.283,0.154,-0.0484,0.0554,-0.289,1.2,0.0591 (inactive),0.948,-0.612,-0.0272 (inactive)
CC(C)[Si]1(C(C)C)OCc2cc(-c3ccc(-c4ccc(Cl)c(Cl)c4)o3)nc(CCc3ccccc3)c21,0.305,0.405,0.165,-3.2,-4.26,-2.07,0.945 (inactive),-0.838,-1.72,1.4 (inactive)
O=C1[C@@H]2[C@@H](CC(COc3ccccc3)=C3[C@@H](CCc4ccccc4)OB(O)C[C@@H]32)C(=O)N1Cc1ccccc1,-0.607,-0.141,-0.752,-3.22,-4.09,-0.851,0.453 (inactive),-1.07,0.253,-0.0787 (inactive)
CCOC(=O)C1=C[C@@H](c2ccccc2)N(S(=O)(=O)c2ccc(C)cc2)[C@H]1c1ccccc1,-0.834,-0.926,-0.813,-1.14,-1.16,1.62,-2.52 (inactive),-0.368,-0.0131,0.537 (inactive)
Cc1ccccc1C(O)C1C=CC2C(=O)N(c3ccccc3)C(=O)C2N1Nc1ccc([N+](=O)[O-])cc1 (stereo not given),-1.06,-0.127,-1.2,-0.127,-0.566,-1.04,-1.1 (inactive),-0.247,0.585,0.306 (inactive)
CCOC(=O)C=Cc1ccccc1O,-0.759,0.234,-0.944,0.226,-0.529,-0.503,-0.35 (inactive),-0.986,-1.64,0.0931 (inactive)
COCCOC(=O)N1C(=O)[C@@]2(c3cc(C#CCC(C(=O)OC)C(=O)OC)ccc31)[C@H](c1ccc(O)cc1)N1[C@H](c3ccccc3)[C@H](c3ccccc3)OC(=O)[C@H]1[C@@H]2C(=O)NC[C@H](O)c1ccccc1,-0.61,0.0453,-0.0754,-1.92,-4.3,-0.689,-1.16 (inactive),-1.08,-0.91,0.691 (inactive)
CC(C)C(=C=CC[C@H](O)c1cccc(OCCO)c1)CCO,0.211,0.786,0.401,0.214,0.292,0.434,-0.599 (inactive),0.6,-0.373,1.21 (inactive)
C=C(CCCC)/C(=C/C[C@H](OC(C)=O)c1ccc(OCCO)cc1)c1cc(C(=O)OC)ccc1OC,0.899,1.18,1.74,-2.88,-1.83,2.2,0.151 (inactive),-0.864,-0.957,1.09 (inactive)
